TRHR ag = agonists of human TRH receptor; TRHR cells, calcium flux fluo-8, FDSS agonist mode; 360,000 tested, 0.18% active; activation, % at 2 µM; also: 0% is about no effect
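Read-out: compound-evoked intracellular calcium rise in TRHR cells, fluo-8 dye, kinetic FDSS fluorescence at 1 s/cycle following a 10-cycle baseline. Cells cultured overnight before dye loading (30 min–1.5 h, RT).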
TRHR PAM = TRH receptor (human) allosteric enhancement. enhancement, % at 2 µM. TRHR cells, fluo-8 calcium fluorescence, EC20 TRH enhancement. 360,000 tested, 0.66% active; in the data active = enhancement above about 30%; also: 0% is about no effect
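Enhancer read-out: after compound pinning and an initial kinetic agonist-mode read, an EC20 of TRH (10 nM final) was injected and fluo-8 calcium signal (Ex 480/Em 530) followed at 1 s/cycle for 100 cycles in TRHR-expressing cells.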
LDHA inh = inhibitors of human lactate dehydrogenase A. P00338. purified LDHA, NADH/diaphorase-resazurin fluorescence; active compounds read low. activity change, % (values are at about 110 or 230 µM). 480,000 tested, 0.15% active. AID 1347041; in the data active = activity change below about -30%;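 also: plate controls were DMSO wells for no effect and wells without enzyme for full effect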
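Remaining NADH was detected by diaphorase (0.133 mg/mL) converting 37 µM resazurin to fluorescent resorufin, read at 0 and 20 minutes. The preceding 5-minute room-temperature reaction used 2 nM LDHA, 0.2 mM sodium pyruvate and 0.06 mM NADH at pH 7.4.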
D1 antagonist = blocks dopamine activation of the human D1 receptor. P21728. HEK293 TREx D1 cells, calcium flux, dopamine EC80; active compounds read low. activity change, negative = inhibition, % at 10 µM. 360,000 tested, 3.2% active. AID 504652; in the data active = activity change below about -30%; also: % is scaled to controls: 0 for no effect and ±100 for the full control effect
Target sequence (P21728 whole entry, looked up): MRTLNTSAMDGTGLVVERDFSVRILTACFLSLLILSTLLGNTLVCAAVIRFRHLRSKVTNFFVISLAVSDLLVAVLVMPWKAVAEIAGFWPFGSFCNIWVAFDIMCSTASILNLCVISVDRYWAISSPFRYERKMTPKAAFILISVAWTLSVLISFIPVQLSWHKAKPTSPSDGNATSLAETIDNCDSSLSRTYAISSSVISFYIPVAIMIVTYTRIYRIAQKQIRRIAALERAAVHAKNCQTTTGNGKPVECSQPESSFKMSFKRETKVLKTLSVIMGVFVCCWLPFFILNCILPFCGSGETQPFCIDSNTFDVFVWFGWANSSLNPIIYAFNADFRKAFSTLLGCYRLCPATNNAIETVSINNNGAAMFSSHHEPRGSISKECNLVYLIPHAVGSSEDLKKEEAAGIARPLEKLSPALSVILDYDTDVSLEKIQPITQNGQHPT
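Allosteric or orthosteric antagonism assessed as attenuation of the calcium response to EC80 dopamine, added 180 s after compound, in induced HEK293 Trex D1 cells loaded with no-wash calcium dye.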
D1 ag = agonists of human D1 dopamine receptor. 360,000 tested, 1% active. HEK293 T-REx D1 cells, calcium flux, agonist mode. activation, % at 2 µM. P21728. AID 504660; also: 0% is about no effect
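Tetracycline-induced HEK293 TREx D1 cells, force-coupled to calcium signalling, were dye-loaded with a no-wash calcium kit. Compound was pin-added after a 10 s baseline. Fluorescence was read kinetically at 1 cycle/s for 180 s, with calcium rises flagged as agonism.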
D1 PAM = human D1 dopamine receptor positive modulation. AID 504651. 360,000 tested, 0.036% active. potentiation, % at 10 µM. HEK293 TREx D1 cells, calcium flux, dopamine EC20 potentiation; in the data active = potentiation above about 30%; also: 0% is about no effect
Starred values were filed as active, the others as inactive; · = no result shown. Compounds with a hit are over-represented: about 3.6% of the library has one in this group of screens. Rule as the data show it, unless noted: active = activation above about 30%; inactive = the rest.

SMILES | TRHR ag | TRHR PAM | LDHA inh | D1 antagonist | D1 ag | D1 PAM
CCOC(=O)Cc1nnc(NC(=O)C(CC)Sc2nc(C)cc(C)n2)s1 (stereo unspecified) | 0.3 | -1.8 | -1.8 | -35.5* | 3.5 | ·
NS(=O)(=O)c1ccc(N/N=C/c2c(F)cccc2F)c([N+](=O)[O-])c1 | · | · | -2.9 | · | · | ·
Cc1ccccc1CNS(=O)(=O)c1ccccc1[N+](=O)[O-] | -0.5 | 32.1* | 1.3 | 6.1 | 1.3 | -3.9
COc1ccc(N2CCN(c3ncnc4c3nnn4Cc3ccccc3Cl)CC2)cc1 | -0.4 | 5.5 | -7.9 | -41.8* | 8.3 | -12.0
COc1ccc(C(=O)COC(=O)CN2C(=O)C3C4C=CC(C5CC45)C3C2=O)cc1 (stereo unspecified) | 0.1 | 2.9 | 3.4 | -32.7* | 9.2 | 0.2
O=C(c1ccc(-c2ccccc2)cc1)N1CCN(CC2CC=CCC2)CC1 (stereo unspecified) | · | · | 5.2 | · | · | ·
Cc1cc(C(=O)N2CCCC(C(=O)c3cccc4ccccc34)C2)nc(C)n1 (stereo unspecified) | -5.6 | 0.9 | -9.6 | -61.1* | 0.3 | -6.6
NC(=O)COC(=O)CN1C(=O)C2CCCCC2C1=O (stereo unspecified) | 0.6 | -0.6 | -4.7 | 7.2 | 0.2 | 2.6
O=C(O)c1ccccc1C(=O)c1ccc(Br)s1 | 0.1 | -3.9 | -12.5 | -34.5* | 2.9 | 2.0
COc1ccc(/C=N/n2cc(-c3ccc(OC)cc3)nc2N)cc1 | 0.5 | -0.2 | -1.4 | -38.2* | -1.5 | 1.6
COc1ccc(-c2cc(NC(=O)c3c(C)noc3C(C)C)ccc2OC(F)F)cc1 | · | · | 12.0 | · | · | ·
CCOc1ccc(CCNC(=O)c2cccc(-n3cnnn3)c2)cc1OCC | 0.3 | -0.7 | -1.6 | -31.3* | 3.8 | -8.6
CN(C(=O)CC1C(=O)NCCN1Cc1ccc(F)cc1)C1CCOCC1 (stereo unspecified) | 1.5 | 2.8 | 2.7 | -16.4 | 4.0 | -2.6
O=C1S/C(=C/c2ccc(N3CCOCC3)o2)C(=O)N1Cc1ccc(F)cc1 | 35.3* | -5.8 | 13.9 | -3.8 | 83.1* | -5.5
COc1ccc(CN(CC(=O)NC2CCCC2)C(=O)c2csnn2)cc1 | 0.4 | -8.9 | 2.0 | -48.7* | 0.8 | -12.7
Cc1cccc(S(=O)(=O)C(C#N)c2nc3ccccc3nc2N2CCN(c3ccccc3)CC2)c1 (stereo unspecified) | · | · | -7.5 | · | · | ·
C=CCNC(=O)NC(=O)CN1CCCC1C(=O)NC (stereo unspecified) | · | · | -11.8 | · | · | ·
CCCN(CC)c1ccc(C(=O)NCC(=O)NCC(F)(F)F)cc1 | · | · | 5.2 | · | · | ·
Cc1ccc(NC(=O)C2CCCC2)cc1Cl | · | · | -1.5 | · | · | ·
Cc1ccc(/C=C(/C#N)c2ccc(C(F)(F)F)cn2)cc1 | · | · | 0.6 | · | · | ·
O=C(c1cc2c(s1)-c1ccccc1OC2)N1CCN(c2ccc(F)cc2)CC1 | 0.4 | 1.6 | -0.5 | 4.0 | 1.9 | -1.1
CC(CN1CCOCC1)NS(=O)(=O)c1ccc(F)cc1Cl (stereo unspecified) | · | · | -5.6 | · | · | ·
COCCNC(=O)c1nc(-c2ccc3cc[nH]c3c2)no1 | · | · | -2.6 | · | · | ·
CCCCC(CC)CNC(=O)CCS(=O)(=O)c1cccc2nonc12 (stereo unspecified) | -1.0 | 1.5 | -5.8 | -56.3* | 3.1 | -2.1
O=C(c1ccccc1OC(F)F)N1CCCCC1 | · | · | 6.9 | · | · | ·
COC(=O)c1ccccc1NC(=O)COC(=O)CO/N=C(\C)c1ccc2c(c1)OCO2 | 0.7 | -6.7 | -0.1 | -31.4* | 6.8 | 0.1

Screening data (PubChem BioAssay)
